# TRAIL sens C8 – caspase-8 TRAIL sensitization; NB7+C8 cells + TRAIL, ATPlite viability luminescence; inhibition (viability loss, TRAIL sensitization), % at 10 µM; 360,000 compounds, 1% hits; AID 624354;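 active = compounds causing at least 50% loss of cell viability in the single-dose screen, relative to plate controls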
# HSF1 inhib – HSF1 inhibition | NIH3T3-HGL HSE-luciferase, MG132-induced, luminescence 8 h; hits give low values | activity change, negative = inhibition, % at 7.5 µM (by protocol) | 300,000 compounds, 0.77% hits | AID 2098;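 active = more than half of replicate wells show activity change below -50%, luminescence cut by over half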;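 also: luciferase reports HSF-1 transcriptional activity via heat shock element; 0% = median of DMSO wells and -100% = zero luminescence signal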
# HSP90 refold inh – blocks HSP90-mediated luciferase refolding in reticulocyte lysate. Rabbit reticulocyte lysate, luciferase refolding luminescence, 3 h. inhibition, % at 5.6 µM. 290,000 compounds, 0.91% hits. AID 1789;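 active = inhibition above the screen-wide mean plus 3 SD, computed separately per campaign, cut at about 16% in these data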;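 also: 0% = DMSO wells and 100% = 60 µM geldanamycin wells; inhibitors lower the luminescence because luciferase stays unfolded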
# STAT1 inh – inhibitors of IFN-gamma induced STAT1 signaling; NIH 3T3 STAT1-luciferase reporter, luminescence; inhibition, % at 5.5 µM; 200,000 compounds, 0.35% hits; AID 920;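 active = inhibition above a set limit, the mean inhibition across all tested compounds plus 3 SD, cut at about 34% in these data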;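 also: 0% = IFN-gamma with DMSO and 100% = IFN-gamma with 300 µM nifuroxazide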
# PPC-1+TRAIL kill – PPC-1 cancer cell killing with TRAIL present. PPC-1 cells + TRAIL, ATPLite viability luminescence. cell killing (% activity), % at 4 µM or 5 µM. 220,000 compounds, 0.41% hits;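 active = cell killing above 50% in the first pass at 4 µM, then a duplicate retest at 5 µM averaging 50% or more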;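 also: plate controls were cells with TRAIL plus DMSO for no effect and medium-only wells lacking cells for full effect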
# STAT3 blocker – reduces IL-6 driven STAT3 reporter signal; AID 862; U3A cells, IL-6 STAT3-luciferase reporter, luminescence; host cell line lacks STAT1; 190,000 compounds, 0.89% hits; inhibition, % at 5.5 µM;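 active = inhibition above the mean inhibition across all screened compounds plus 3 SD, cut at about 44% in these data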;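 also: 0% = DMSO only wells and 100% = 100 µM nifuroxazide control wells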
# * = called active by the depositor; · = no result given. In the library only some 2.4% were active in any assay of this set; here they are far more common.
SMILES,TRAIL sens C8,HSF1 inhib,HSP90 refold inh,STAT1 inh,PPC-1+TRAIL kill,STAT3 blocker
COC(=O)CN1C(=O)Nc2ccc(C)cc2C1c1ccccc1 (centres undefined),-7,-70*,3,4,3,2
N/C(=N\OC(=O)c1ccc2ccccc2c1)c1ccccc1Cl,93*,31,0,·,·,·
COc1ccc(C(=O)Nc2cc(C)on2)cc1,57*,-2,5,-22,47,26
C(C#CCCCCCCCCC[n+]1ccccc1)#CCCCCCCCCC[n+]1ccccc1,91*,-5,-6,·,·,·
CCc1ccc(/C=C2\SC(=S)N(CCCC(=O)N(CCO)c3ccccc3)C2=O)cc1,92*,·,·,·,·,·
CCOC(=O)C1CCN(c2c(N3CCCCCC3)c(=O)c2=O)CC1,5,-4,-1,-2,15,0
O=C(Nc1nc2ccccc2[nH]1)C1CCCC1,9,15,-2,-44,23,-4
COc1ccc(-c2cn3c(C)c(C(=O)N4CCc5ccccc5C4)sc3n2)cc1,-23,2,19*,·,·,·
O=C(COc1ccccc1[N+](=O)[O-])Nc1ccc(NC(=O)c2cc3ccccc3o2)cc1,35,-27,-1,-13,29,38
COc1ccc(/C(N)=N/OC(=O)c2ccc3ccccc3c2)cc1OC,96*,·,·,·,·,·
O=[N+]([O-])c1c(Nc2ccc(O)cc2)cc(Cl)c2nonc12,96*,122,3,·,·,·
CCCCn1c(SCC(=O)NCc2ccco2)nc2c(sc3ccccc32)c1=O,13,-65*,3,0,18,2
CN1CCN(C(=O)c2cc([N+](=O)[O-])cc([N+](=O)[O-])c2)CC1,-3,-64*,-2,·,·,·
COc1cc(N)ccc1C(=O)O,3,-60*,5,12,6,-3
O=C(CNC(=O)c1sc2ccccc2c1Cl)NCc1ccccc1,18,-5,2,·,·,·
Cc1ccc(Cl)cc1NC(=O)C1COc2ccccc2O1 (centres undefined),3,-64*,-2,·,·,·
CCOc1ccccc1CNC(=O)CCn1ccc2cc(S(=O)(=O)N3CCCCC3)ccc21,-14,-73*,1,·,·,·
CCOc1ccc(NCC(=O)c2ccc(C)cc2)cc1,17,-54*,-2,1,9,9
O=Cc1s/c(=N\S(=O)(=O)c2ccccc2)n(CCCCl)c1Cl,61*,44,-3,-38,26,1
CC1=C(C(=O)Nc2cc(C(=O)N3CCN(c4ccc(Cl)cc4)CC3)ccc2C)SCCO1,2,·,·,·,·,·
COc1ccccc1N1CC(C)C(=O)NC1=S (centres undefined),-11,-56*,-1,3,-11,4
Cc1c(-c2ccc(OCCN3CCOCC3)cc2)c(=O)oc2ccc3ccccc3c12,10,·,·,·,·,·
CN(c1ccccc1)S(=O)(=O)c1nnc(NC(=O)COc2ccccc2)s1,6,-1,1,·,·,·
Nc1ncnc2c(C3OC(CO)C(O)C3O)scc12 (centres undefined),57*,·,·,·,·,·
CCCCCC(=O)Nc1nc(C)c(-c2csc(Nc3ccccc3OCC)n2)s1,8,-1,6,0,0,1
SMILES,TRAIL sens C8,HSF1 inhib,HSP90 refold inh,STAT1 inh,PPC-1+TRAIL kill,STAT3 blocker
CCOC(=O)/C=C/C(=O)Nc1ccccc1-c1ccccc1NC(=O)/C=C/C(=O)OCC,-4,-56*,0,2,15,-12
CC(C)(C)OC(=O)NCCCCCc1cn([C@@H](CO)C(=O)NCCCCCCCCCCC(=O)N2CCN(C(=O)OC(C)(C)C)CC2)nn1,60*,·,·,·,·,·
O=C(NO)c1cc(OCC(F)(F)F)ccc1OCC(F)(F)F,51*,-2,2,11,-4,8
COc1ccc(CCNC(=O)CN2CCN(Cc3ccccc3F)C2=O)cc1OC,9,-74*,-6,·,-8,·
COC(=O)c1ccc(N=NNc2ccc(C(=O)OC)cc2)cc1,2,-49,16*,-54,8,-9
COc1ccc2c(n1)Sc1nc3ccccc3nc1N2,77*,27,-4,·,19,·
Cc1cc(=O)[nH]c(-n2[nH]c(C)cc2=O)n1,-6,-3,-2,-1,13,8
COc1ccccc1NC(=O)C(C)OC(=O)Cc1ccsc1 (centres undefined),8,·,·,·,·,·
O=C1CCC(=O)N1c1ccc(CSc2nc3ccccc3[nH]2)cc1,11,12,4,-2,12,2
COc1cc2c(cc1OC)-c1cc(Nc3ccc4c(c3)OCCO4)nc(=O)n1CC2,-1,-72*,13,12,34,20
CC(C)[Si]1(C(C)C)OCC2OC(n3cnc4c(N)ncnc43)C(N)C2O[Si](C(C)C)(C(C)C)O1 (centres undefined),13,·,·,·,·,·
Cc1noc(C)c1C(=O)OC(C)C(=O)c1c[nH]c2ccccc12 (centres undefined),-17,·,·,·,·,·
CC(=C\c1ccccc1)/C=C1/SC(=S)N(CCC(=O)Nc2ccccn2)C1=O,·,-91*,-4,-1,-23,-12
O=C(NCC[C@H]1CC[C@@H](NC(=O)C2CCOCC2)[C@@H](CO)O1)Nc1ccc(Cl)cc1,13,·,·,·,·,·
O=C(O)c1ccc(-c2nnc(-c3ccc([N+](=O)[O-])cc3)o2)cc1,-3,-3,4,·,·,·
O=C1N(Cc2ccccc2)c2ccc(Br)cc2[C@]12C[C@H](O)CO2,2,·,·,·,·,·
CCOC(=O)C1CCCN(C(=O)C(=O)c2cn(CC(=O)N3CCOCC3)c3ccccc23)C1 (centres undefined),1,10,-2,·,·,·
CN(CC(=O)Nc1ccc(F)cc1)C(=O)COC(=O)c1cc(S(=O)(=O)N(C)C)ccc1N1CCCC1,-8,-68*,·,·,·,·
COc1ccc2cc(CNCCOCCOCCNCc3ccc4cc(OC)ccc4c3)ccc2c1,88*,·,·,·,·,·
O=C(O)CCC1(C(=O)O)OCCc2ccccc21 (centres undefined),-28,-67*,2,-2,-9,1
Nc1ccccc1SC1CC(=O)N(Cc2ccccc2)C1=O (centres undefined),4,10,-1,6,-13,6
CN1CCN(C2CN(Cc3cn(Cc4ccccc4)nn3)S(=O)(=O)C2)CC1 (centres undefined),-19,·,·,·,·,·
CCCCC(=O)N(C)c1c(C)nc2ccc(C(=O)NCc3ccccc3OC)cn12,3,·,·,·,·,·
CCOC(=O)C1(CCOc2ccccc2)CCN(Cc2cccc(-n3cccn3)c2)CC1,10,-60*,0,8,19,9
CC(=O)N1CCc2cc(C(=O)CN3CCN(c4ccccn4)CC3)ccc21,-4,0,6,·,2,·
CC(=O)N1CCN(c2ccc(NC(=O)c3ccc([N+](=O)[O-])o3)cc2Cl)CC1,30,-88*,-3,·,·,·
O=C(C1=C[C@H](C2CC2)C[C@H](OCCCCO)O1)N1CCN(Cc2ccc3c(c2)OCO3)CC1,-4,2,17*,1,-3,·
